Screens as filed in PubChem.
PAFAH1B2 inh – PAFAH1B2 enzyme inhibitors, primary screen, biochemical, fluorescence polarization, human; Platelet-activating factor acetylhydrolase IB subunit alpha2 (Homo sapiens), P68402; recombinant PAFAH1B2, FP-rhodamine activity probe; inhibition, % at 3.39 µM; actives 1.2% (n = 340,000);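 active = inhibition above the mean of all tested compounds plus 3 SD, cut at about 24% in these data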;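 note: 0% = enzyme with DMSO and 100% = wells lacking PAFAH1B2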
DAGLB inh – DAGLB lipase inhibitors, primary screen, biochemical, fluorescence, HTS. HEK293T DAGLB membrane lysate, EnzChek fluorogenic substrate. inhibition, % at 5.17 µM. actives 0.059% (n = 340,000). Diacylglycerol lipase-beta (Homo sapiens), Q8NCG7; in the data active = inhibition above about 34%;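 note: 0% = enzyme with vehicle and 100% = wells lacking enzyme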
pPAFAH FP inh – pPAFAH enzyme inhibitors, primary screen, biochemical, fluorescence polarization, human. actives 1.5% (n = 330,000). inhibition, % at 3.39 µM. recombinant pPAFAH, FP-rhodamine probe fluorescence polarization;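 active = inhibition above the mean inhibition across the screen plus 3 SD, cut at about 25% in these data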;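 note: inhibitors block binding of the rhodamine activity-based probe so polarization drops; 0% = enzyme with DMSO and 100% = wells lacking pPAFAH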
Target sequence (Q13093 whole entry, looked up): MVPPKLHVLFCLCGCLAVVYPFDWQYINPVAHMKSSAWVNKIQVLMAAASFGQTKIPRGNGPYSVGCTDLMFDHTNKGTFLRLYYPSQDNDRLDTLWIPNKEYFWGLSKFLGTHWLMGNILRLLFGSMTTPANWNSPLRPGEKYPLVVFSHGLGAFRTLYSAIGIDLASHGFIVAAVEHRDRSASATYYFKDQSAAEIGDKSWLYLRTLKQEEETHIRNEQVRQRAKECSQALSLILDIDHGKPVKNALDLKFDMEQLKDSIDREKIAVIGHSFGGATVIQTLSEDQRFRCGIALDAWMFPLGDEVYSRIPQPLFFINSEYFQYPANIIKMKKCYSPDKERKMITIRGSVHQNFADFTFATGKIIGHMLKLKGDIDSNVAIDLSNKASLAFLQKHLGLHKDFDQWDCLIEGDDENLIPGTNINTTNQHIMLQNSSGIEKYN
PAFAH2 FP inh – PAFAH2 enzyme inhibitors, primary screen, biochemical, fluorescence polarization, human; AID 492956, 2010; recombinant PAFAH2, FP-rhodamine activity probe; inhibition, % at 3.39 µM; actives 0.99% (n = 340,000);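 active = inhibition above the mean over all tested compounds plus 3 SD, cut at about 30% in these data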;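 note: inhibitors block probe labeling of enzyme so polarization drops; 0% = enzyme with DMSO and 100% = wells lacking PAFAH2 protein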
HTRA1 inh – HTRA1 serine protease inhibitors, primary screen, biochemical, fluorescence polarization, HTS | recombinant HTRA1, FP-rhodamine activity-based probe | Q92743 | actives 0.5% (n = 340,000) | inhibition, % at 5.96 µM | AID 504803, 2011; in the data active = inhibition above about 36%;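 note: 0% = enzyme with DMSO and 100% = wells lacking enzyme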
PAFAH1B3 inh – PAFAH1B3 enzyme inhibitors, primary screen, biochemical, fluorescence polarization, human | Platelet-activating factor acetylhydrolase IB subunit alpha1 (Homo sapiens), Q15102 | actives 0.28% (n = 340,000) | inhibition, % at 3.39 µM | recombinant PAFAH1B3, FP-rhodamine probe | AID 492972, 2010;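 active = inhibition above the screen-wide average of all tested compounds plus 3 SD, cut at about 25% in these data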;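 note: 0% = enzyme with DMSO only and 100% = wells lacking PAFAH1B3 protein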
* = called active by the depositor; x = no result given. In the library only some 2.8% were active in any assay of this set; here they are far more common.

SMILES	PAFAH1B2 inh	DAGLB inh	pPAFAH FP inh	PAFAH2 FP inh	HTRA1 inh	PAFAH1B3 inh
CCC1CCc2sc(C(=O)N(C)CC(=O)Nc3ccc(N4CCOCC4)cc3)cc2C1 (stereo not drawn)	1	-2	5	-1	4	-4
CSc1ccccc1C(=O)OCC(=O)NC1CCCCCCC1	x	-3	x	x	-15	x
CC(SC#N)C(=O)C12CC3CC(CC(C3)C1)C2 (stereo not drawn)	15	14	6	8	0	5
Cc1ccc(C(C)C)c(OCC(=O)NNC(=O)Cc2ccc(S(=O)(=O)N3CCOCC3)s2)c1	6	-1	15	0	-3	8
Cc1nn(C(=O)c2cccnc2)c(C)c1Sc1ccc(Br)cc1	28*	1	0	0	-23	6
Cc1nc2ccccc2n1CCC(=O)O	0	1	-1	0	0	8
COC(=O)[C@@]1(C)[C@H]2C(=O)N(C)C(=O)[C@H]2[C@H]2CN=C(SCc3ccc(Cl)cc3)N21	29*	0	4	-2	3	1
O=C(c1ccccc1)N1CCN(C(=O)c2nn3c(C(F)(F)F)cc(-c4ccco4)nc3c2Br)CC1	4	3	34*	13	6	9
COc1ccc(CN(C)C(=O)C2CSC3(C)CCC(=O)N23)cc1OC (stereo not drawn)	6	0	2	1	7	3
Cc1ccc(NC(=O)CN2CCCC2c2cccn2C)c(Br)c1 (stereo not drawn)	2	-5	1	-2	-24	5
CCOc1ccc(S(=O)(=O)NCCC(=O)NCCCSc2ccccc2)cc1	2	-2	9	8	-12	-1
Cc1ccc(S(=O)(=O)N2[C@@H](c3ccc(Cl)cc3)C(C(=O)O)=CC[C@H]2c2ccc(Cl)c(Cl)c2)cc1	90*	5	10	7	-126	-2
CN(C)c1ccc(O)c2c1CC1CC3C(N(C)C)C(=O)C(C(N)=O)=C(O)[C@@]3(O)C(=O)C1=C2O (stereo partly drawn)	8	1	33*	8	15	11
COc1cc(Cl)c(C)cc1NC(=O)CSc1ccc(C)cc1	34*	-24	0	-4	-4	3
O=C(C1=COCCO1)N(Cc1nnc(-c2ccccc2Cl)o1)C1CC1	3	0	3	4	7	5
CC1CC(CC(=O)NC(=S)Nc2ccccc2Cl)C(=O)O1 (stereo not drawn)	-3	2	6	-9	5	3
CCCc1cc(=O)oc2cc(C)cc(OCC(=O)NC(Cc3ccc(Cl)cc3)C(=O)O)c12 (stereo not drawn)	27*	5	6	-7	-16	3
Cc1nn(C)c(C(=O)NN)c1Cl	x	x	2	x	x	x
COCCOc1ccc(C(F)(F)F)cc1NC(=O)COC(=O)C12CC3CC(CC(O)(C3)C1)C2	10	-3	3	3	-1	8
Cc1ccc(CO/N=C/C2=C(Cl)c3ccccc3CC2)cc1	5	-4	3	-2	2	3
N#Cc1c(Nc2cccc(F)c2)sc2c(O)cc(=O)[nH]c12	x	x	25*	x	x	x
COc1cc(SC)ccc1C(=O)NC1CCCCC1	10	-2	3	0	-2	8
COc1cc(/C=C/C(=O)OCC(=O)NCC2CCCCC2)ccc1O	4	2	28*	88*	-7	0
O=S(=O)(c1ccc(Cl)cc1)N1CCCC(C(F)(F)F)C1 (stereo not drawn)	30*	-7	6	7	2	5
O=C(O)c1ccc2oc(=O)c(S(=O)(=O)c3ccccc3)cc2c1	27*	3	2	17	-1	4
COc1cc2ccccc2cc1C(=O)Nc1nnc(-c2ccncc2)o1	1	-1	-5	-9	-2	7
